Entries with a potency or affinity are not part of this list. Calls of active or inactive are those of the source.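 How the source made its calls: active means signal drop with fitted half-maximal dose at most twice the top valid dose, active in every repeat; inconclusive means repeats disagree, or flat partial inhibition, or poor fit; inactive means inactive in every repeat, including opposite effects.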
biological target: Caspase-3 (Homo sapiens) (UniProt P42574); experiment: human caspase-3 protease activity blockade – biochemical, fluorescence, cherry-picked samples, selectivity assay for caspase-6 allosteric inhibitor project, dose response (AID 743291); details: Recombinant caspase-3, Z-DEVD-R110 cleavage fluorescence; series mostly up to 35 µM
Sequence (P42574 whole entry, looked up): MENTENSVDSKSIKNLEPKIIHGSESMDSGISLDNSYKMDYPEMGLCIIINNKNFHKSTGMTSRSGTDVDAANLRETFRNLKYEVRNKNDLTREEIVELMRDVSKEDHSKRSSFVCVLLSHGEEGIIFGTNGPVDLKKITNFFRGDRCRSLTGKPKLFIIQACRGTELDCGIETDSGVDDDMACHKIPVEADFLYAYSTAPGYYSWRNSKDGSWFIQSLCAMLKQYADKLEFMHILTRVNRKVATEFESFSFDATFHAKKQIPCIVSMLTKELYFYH

outcome, inactive:
COc1cc(C)c2c(c1C=O)Oc1c(c(C)c(O)c3c1C(O)OC3=O)OC2=O (stereo not drawn)
COc1cc(NC(C)CCCNC(C)C)c2ncccc2c1OC (stereo not drawn)
[O-][n+]1onc2c1CCc1c-2nn(-c2ccccc2Cl)[n+]1[O-]
COc1ccc(OC)c(Nc2cc3ccccc3c(=O)[nH]2)c1
Nc1cc2c(cc1Br)[nH]c(=O)c1ccccc12
NS(=O)(=O)c1ccc(NC(=O)COC(=O)c2ccc([N+](=O)[O-])s2)cc1
O=C(Nc1ccc(S(=O)(=O)Nc2cnc3ccccc3n2)cc1)c1ccc(Cl)c([N+](=O)[O-])c1
COc1cc(NC(=O)COC(=O)c2ccc([N+](=O)[O-])s2)cc(OC)c1OC
Oc1cc(NCCc2cccnc2)cc2cccnc12
COc1ccc(C(=O)OCC(=O)Nc2ncc([N+](=O)[O-])s2)cc1OC
CCOc1c(O)ccc(/C=C2\SC(=S)NC2=O)c1[N+](=O)[O-]
O=c1[nH]c(Nc2ccc(F)cc2)cc2ccccc12
O=C(COC(=O)c1ccc([N+](=O)[O-])s1)Nc1ccccc1
O=C(c1cccc(-n2cccc2)c1)N1CCN(S(=O)(=O)c2ccccc2)CC1
O=C(O)CCc1ccc(-c2ccc(Br)cc2)n1CC(=O)O
O=C(O)C1CCCCC1C(=O)Nc1cccc(Br)c1 (stereo not drawn)
CCOC(=O)c1sc2nc(OCCN3CCOCC3)cc(C)c2c1N
CCCCN(C(=O)c1cccc(-n2cccc2)c1)c1c(N)n(Cc2ccccc2)c(=O)[nH]c1=O
CCCCN(C(=O)c1cccc(-n2cccc2)c1)c1c(N)n(CCC)c(=O)[nH]c1=O
Cc1cccc(NC(=O)CNC(=O)c2cccc(-n3cccc3)c2)c1C
Cc1[nH]nc(S(=O)CC(=O)O)c1[N+](=O)[O-] (stereo not drawn)
O=c1cc2c(=O)oc3cc(O)c(O)oc3c2c(O)c1O
Cn1cnnc1SCC(=O)Nc1ncc([N+](=O)[O-])s1
CN(CC(=O)Nc1c(Cl)cccc1Cl)C(=O)c1cccc(-n2cccc2)c1
Cc1ccc(C)c(NC(=O)CN(C)C(=O)c2cccc(-n3cccc3)c2)c1
CNS(=O)(=O)c1cccc(C(=O)OCC(=O)N2c3ccccc3NC(=O)C2(C)C)c1
C/C(CC(=O)N1CCCC1)=N\NC(=O)c1cc2ccccc2cc1O
Cc1ccc(S(=O)c2ccc([N+](=O)[O-])c3nonc23)cc1 (stereo not drawn)
O=C(O)Cc1ccc(-n2cccc2)cc1
O=C(O)CC(CCc1ccccc1)OC1OC(CO)C(O)C(O)C1O (stereo not drawn)
O=c1c(O)cccc2cc(O)c(O)c(O)c12
COc1cc(NC(C)CCCN)c2ncccc2c1 (stereo not drawn)
O=c1ccc2c(-c3ccccc3S(=O)(=O)O)c3ccc(O)c(O)c3oc-2c1O
Cc1c(CCC(=O)O)c(=O)oc2c(C)c(OCc3ccccc3Cl)ccc12
Nc1cc2nn(-c3ccccc3)nc2cc1Cl
Cc1oc2c(cc(NS(=O)(=O)c3ccc(C(C)C)cc3)c3ccccc32)c1C(=O)O
O=C(COC(=O)c1ccc([N+](=O)[O-])s1)Nc1ccc(F)cc1
Cc1ccc(S(=O)(=O)Nc2csc(C)c2C(=O)O)cc1

— PubChem BioAssay AID743291 (Broad Institute, 2014)
